# TLR4 MyD88 comp – inhibitors of TLR4-MyD88 association in cells, primary screen, cell-based, HeLa CL3-4, BLA complementation, FRET ratio; Toll-like receptor 4 (Homo sapiens) + Myeloid differentiation primary response protein …; HeLa CL3-4 TLR4/MyD88 BLA complementation; inhibition, % at 8.4 µM; 200,000 tested, 0.18% active; in the data active = inhibition above about 25%;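 also: 0% = vehicle and 100% = reference inhibitor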
# Target sequence (O00206 whole entry, looked up): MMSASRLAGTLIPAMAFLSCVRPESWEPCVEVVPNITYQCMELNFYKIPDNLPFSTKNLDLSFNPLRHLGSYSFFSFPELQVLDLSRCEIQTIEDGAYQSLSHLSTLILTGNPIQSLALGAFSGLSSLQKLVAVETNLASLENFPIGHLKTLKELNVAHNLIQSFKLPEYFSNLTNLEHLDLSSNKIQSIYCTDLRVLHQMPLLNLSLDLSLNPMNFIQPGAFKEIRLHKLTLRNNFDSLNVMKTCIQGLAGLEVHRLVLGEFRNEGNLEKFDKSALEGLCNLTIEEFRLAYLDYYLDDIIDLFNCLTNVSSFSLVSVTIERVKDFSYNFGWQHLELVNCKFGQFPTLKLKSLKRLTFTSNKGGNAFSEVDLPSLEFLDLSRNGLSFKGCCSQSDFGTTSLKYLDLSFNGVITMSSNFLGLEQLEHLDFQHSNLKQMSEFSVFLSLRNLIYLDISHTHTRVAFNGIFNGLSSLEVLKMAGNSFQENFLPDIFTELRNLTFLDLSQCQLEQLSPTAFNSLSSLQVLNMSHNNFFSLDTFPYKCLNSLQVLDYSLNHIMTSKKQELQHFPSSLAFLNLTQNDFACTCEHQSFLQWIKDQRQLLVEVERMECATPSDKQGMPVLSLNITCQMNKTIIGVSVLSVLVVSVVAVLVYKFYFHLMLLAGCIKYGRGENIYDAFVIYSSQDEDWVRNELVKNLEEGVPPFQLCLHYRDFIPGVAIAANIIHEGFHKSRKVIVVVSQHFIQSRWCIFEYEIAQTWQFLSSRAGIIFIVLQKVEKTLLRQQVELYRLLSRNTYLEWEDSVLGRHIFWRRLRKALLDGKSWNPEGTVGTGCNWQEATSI
# Target sequence (Q99836 whole entry, looked up): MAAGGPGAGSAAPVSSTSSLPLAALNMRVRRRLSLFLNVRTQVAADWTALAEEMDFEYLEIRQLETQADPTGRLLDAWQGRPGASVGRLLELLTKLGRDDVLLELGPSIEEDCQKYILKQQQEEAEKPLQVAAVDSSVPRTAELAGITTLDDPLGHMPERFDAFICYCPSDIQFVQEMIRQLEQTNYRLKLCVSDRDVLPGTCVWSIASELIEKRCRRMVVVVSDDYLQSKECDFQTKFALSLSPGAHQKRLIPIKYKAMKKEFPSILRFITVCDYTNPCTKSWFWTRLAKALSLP
# TLR9-MyD88 inh – inhibitors of TLR9-MyD88 association in cells, primary screen, cell-based, CHO, BLA complementation, fluorescence. Toll-like receptor 9 (Homo sapiens) + Myeloid differentiation primary response protein …. 340,000 tested, 0.21% active. AID 504734, 2011. CCF4 FRET ratio. inhibition, % at 4.98 µM;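 active = inhibition above the mean over all tested compounds plus 3 SD, cut at about 21% in these data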;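 also: 0% = DMSO only wells and 100% = clavulanate BLA inhibitor control wells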
# TMEM16A act – TMEM16A chloride channel activators or potentiators, primary screen, cell-based, HTS; Anoctamin-1 (Mus musculus), Q8BHY3; HEK293 TMEM16A/YFP-H148Q/I152L, iodide quench fluorescence; active compounds read low; B-score at 10 µM; 340,000 tested, 0.3% active; AID 623877, 2012;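 active = fluorescence-ratio B-score plate-corrected deviation score at least 3 library SD below zero, with starting fluorescence score within 5 deviations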;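 also: channel opened by trigger with iodide after compound preincubation; score built on the fluorescence ratio of max minus min over baseline; more negative score means more quench and so TMEM16A activation or potentiation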
# ANO1 block – TMEM16A chloride channel inhibitors, primary screen, cell-based, HTS; HEK293 TMEM16A/YFP iodide influx fluorescence, ionomycin; normalized B-score (activity score, 25-100; higher = stronger inhibition) at 10 µM; Anoctamin-1 (Mus musculus), Q8BHY3; 310,000 tested, 1.2% active;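 active = ratio plate-corrected score three or more library SD toward inhibition, starting fluorescence score within five deviations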;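 also: score derived from kinetic fluorescence span divided by baseline fluorescence per well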
# NOD2-RIPK2 inh – NOD2-RIPK2 binding disruptors in cells, primary screen, fluorescence, CHO cells, BLA complementation; CCF4 ratio; inhibition, % at 4.98 µM; 360,000 tested, 0.38% active; AID 624267, 2012; in the data active = inhibition above about 21%;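 also: 0% = vehicle only and 100% = reference blocker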
# HTR2A ag – mouse Htr2a agonists via beta-arrestin recruitment, primary screen, cell-based, luminescence. CHO-K1 mHTR2A beta-arrestin complementation; percent of 30 µM serotonin response. activation, % at 7.6 µM. 5-hydroxytryptamine receptor 2A (Mus musculus), P35363. 360,000 tested, 0.66% active;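 active = activation above a run cutoff, the mean activation of all tested compounds plus 3 SD, cut at about 14% in these data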;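 also: 0% = plate median of compound wells and 100% = 30 µM serotonin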
# TMEM16A reconf – TMEM16A chloride channel inhibitors, confirmation, cell-based, re-confirmation; shares compounds with ANO1 block; HEK293 TMEM16A/YFP-H148Q, iodide quench fluorescence; ionomycin added to raise cell calcium; inhibition, % at 10 µM; 2,300 tested, 39% active; AID 652189, 2013;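 active = mean duplicate percent inhibition, scaled so buffer wells are 0 and the reference blocker 100, over three buffer SD above buffer mean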
# HEK293 Ca mobil – calcium mobilization in TMEM16A/YFP HEK293 cells, confirmation, counter-screen for TMEM16A inhibitor project. shares compounds with ANO1 block. Fluo4 calcium mobilization. calcium response (% of ionomycin), % at 10 µM. 2,300 tested, 2% active;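 active = duplicate-averaged calcium signal over 20% of the ionomycin maximum, relative to buffer baseline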;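 also: each well's signal is peak minus trough fluorescence divided by its pre-addition baseline; 0% = buffer wells and 100% = ionomycin wells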
# YFP-HEK293 quench – iodide YFP quench changes in parental YFP-HEK293, counter-screen for TMEM16A inhibitor project, cell-based. shares compounds with ANO1 block. ionomycin. YFP ratio F(max-min)/F0 at 10 µM. 2,300 tested, under 10 active;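 active = yellow fluorescent protein signal ratio exceeding the buffer control mean by over 5 SD of those controls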;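 also: ratio is mean of duplicate wells from kinetic YFP trace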
# ClC-1 inh – ClC-1 chloride channel inhibition, selectivity assay for TMEM16A inhibitor project, cell-based, voltage-dependent ClC-1. shares compounds with ANO1 block. CHO ClC-1-YFP, iodide influx fluorescence quench; iodide control reads 0, buffer control 100. ratio percent, % at 10 µM. 2,300 tested, under 10 active;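 active = duplicate-mean ratio percent above the mean of iodide-only control wells, which defines zero, plus 5 of their SD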;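 also: higher percent means stronger block of ClC-1 iodide influx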
# An asterisk follows results filed as active; i = inactive; / = no result given. Compounds with a hit are over-represented: about 2.4% of the library has one in this group of screens.
SMILES,TLR4 MyD88 comp,TLR9-MyD88 inh,TMEM16A act,ANO1 block,NOD2-RIPK2 inh,HTR2A ag,TMEM16A reconf,HEK293 Ca mobil,YFP-HEK293 quench,ClC-1 inh
COc1c(C(O)CC(C)C)ccc2c1C(=O)OCc1cc(C)cc(O)c1O2 (configuration not stated),-0.7,6.5,i,25*,-5.3,-1.9,21.5%*,i,-0.968,-12.5
O=C(COn1nnc2ccccc21)NCC1CCCCC1,-3.1,-4.0,i,i,-3.8,0.2,/,/,/,/
Cc1ccc(NS(=O)(=O)c2sc3ccc(Cl)cc3c2C)cc1,/,/,i,100*,-1.0,10.9,i,i,-0.98,-7.0
Cc1cccc(-n2nnc(C(=O)NCc3ccccc3Cl)c2N)c1,-8.1,5.9,i,i,-1.9,-0.9,/,/,/,/
CC(=O)N/N=C/c1cc(C(C)C)cc(/C=N/NC(C)=O)c1O,-0.8,-1.0,i,i,-0.8,-5.8,/,/,/,/
O=C(N[C@@H](Cc1c[nH]c2ccccc12)C(=O)O)c1ccccc1Cl,1.8,-3.5,i,25*,6.2,-2.3,i,i,-1.16,5.0
CCc1ccc(CN(C)C(=O)c2cc(COc3cccc4cnccc34)on2)cc1,/,17.3,i,100*,6.9,-3.4,22.0%*,i,-1.26,-22.0
S=C(NCC1CCCO1)Nc1ccc(Nc2ccccc2)cc1 (configuration not stated),-3.3,-10.2,i,100*,-2.0,-5.2,i,i,-0.841,-8.5
Cc1ccc(-n2c(C)cc(C(=O)COc3c(CO)cc(F)cc3CO)c2C)cc1C,-0.3,-2.4,i,25*,7.0,-2.4,32.0%*,i,-1.13,-3.5
CC(C)(C)C(=O)NNC(=O)c1cnccn1,/,1.4,i,i,1.6,-1.4,/,/,/,/
CC1(NC(=O)C23CC4CC(CC(C4)C2)C3)CCS(=O)(=O)C1 (configuration not stated),-4.3,0.6,i,i,6.4,-3.0,/,/,/,/
Cn1cc(CN2CCCC(C(=O)Nc3cccc(-c4cc5ccccc5[nH]4)c3)C2)cn1 (configuration not stated),/,0.4,i,i,12.7,-15.2,/,/,/,/
COc1ccc2nc(C)cc(N3CC(C)OC(C)C3)c2c1 (configuration not stated),-3.3,-4.2,i,25*,5.4,-0.6,i,i,-0.862,-12.0
CC(=O)N1CCN(C(C(=O)Nc2c(C)cccc2C)c2cccc(F)c2)CC1 (configuration not stated),/,/,/,/,-21.7,3.2,/,/,/,/
O=C(CCc1nc2ccccc2[nH]1)Nc1ccc(F)cc1,5.2,4.5,i,25*,-1.7,-2.4,i,i,-1.09,-3.5
COc1ccc(C2=NOC(C(=O)NCC(C)C)C2)cc1 (configuration not stated),-3.3,-3.9,i,100*,-5.9,1.3,i,i,-0.974,-10.5
C/C(=C\C(=O)c1ccc(F)cc1)NCc1ccc2c(c1)OCO2,5.5,-0.5,-51.5*,100*,2.3,-2.4,i,i,-1.17,-17.5
CCOC(=O)C1=C(C)N=c2s/c(=C/c3ccc(OCC(=O)O)cc3)c(=O)n2C1c1ccc(F)cc1 (configuration not stated),/,1.6,i,i,-4.0,4.1,i,29.5%*,-0.864,-16.5
CC(=O)c1ccccc1OCc1ccc(S(=O)(=O)Cc2ccccc2)cc1,/,-8.7,i,25*,-3.7,0.4,34.0%*,i,-0.62,-13.5
Cc1cccc(C(=O)OCC(=O)NC23CC4CC(CC(C4)C2)C3)c1O,/,5.2,i,/,-9.8,0.9,/,/,/,/
Cc1cc(C)cc(NS(=O)(=O)c2ccc(NC(=S)Nc3ccccc3)cc2)c1,-13.9,1.8,i,i,-6.7,-2.6,/,/,/,/
Cc1sc2ncnc(N3CCN(S(=O)(=O)c4ccc(Br)cc4)CC3)c2c1C,/,-5.3,i,25*,-5.8,1.9,30.0%*,i,-0.99,-23.0
CCSc1nnc(NC(=O)Cc2ccc(OC)c(OC)c2)s1,5.4,-12.6,i,100*,0.2,4.6,i,i,-0.865,-13.0
O=C(c1cc(-c2ccccc2)on1)N1CCCCCC1,/,-1.6,i,i,6.3,-10.4,/,/,/,/
COc1ccc(S(=O)(=O)N2CCOCC2)cc1NC(=O)CSc1nnc2ccccn12,0.1,/,/,i,/,/,/,/,/,/
SMILES,TLR4 MyD88 comp,TLR9-MyD88 inh,TMEM16A act,ANO1 block,NOD2-RIPK2 inh,HTR2A ag,TMEM16A reconf,HEK293 Ca mobil,YFP-HEK293 quench,ClC-1 inh
CC(C)c1nnc(SCC(=O)N2CCc3ccccc32)n1C,-8.1,0.0,i,100*,9.3,-1.1,i,i,-1.01,-3.0
COc1ccccc1CNC(=O)c1cccnc1,/,-6.4,i,i,3.1,-3.4,/,/,/,/
CCSc1nnc(-c2cc(Br)ccc2N=Cc2c(C)[nH]n(-c3ccccc3)c2=O)c(=O)[nH]1,1.8,-8.6,i,100*,3.8,6.8,21.0%*,20.0%*,-0.972,-22.0
Cc1ccc(SCc2ccc(C(=O)N3CCCCC3)cc2)cc1,-6.1,12.0,i,100*,4.8,-4.3,i,i,-1.1,-5.5
O=C1CC(c2ccco2)Cc2nc(N3CCN(Cc4ccc5c(c4)OCO5)CC3)ncc21 (configuration not stated),-1.2,-3.1,i,25*,8.5,1.4,i,i,-0.946,-4.5
CCOC(=O)C1CCCN(C(=O)c2sc3nc4n(c(=O)c3c2C)CCC4)C1 (configuration not stated),/,-2.3,i,/,-8.4,-5.6,/,/,/,/

# Bioassay records deposited in PubChem BioAssay by several laboratories.
